MRP1 act: activators of MRP-1. H69AR cells + doxorubicin, viability rescue, CellTiter-Glo. viability increase, % at 10 µM. actives 0.61% (n = 140,000);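 active = viability gain under doxorubicin at or above a set limit, the compound median plus 3 SD, cut at about 4.7% in these data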;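 note: MRP-1 overexpressing cells given doxorubicin 25 µM after compound pretreatment; 18-22 h compound pretreatment then 72 h with doxorubicin before readout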
MRP reversal: compounds reversing MRP-mediated drug resistance; H69AR cells + 2 uM doxorubicin, CellTiter-Glo, 72 h; differential viability (reversal), % at 10 µM; actives 0.04% (n = 85,000); AID 602;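 active = viability drop by adding the cancer drug above about 55%, with treated viability meeting a 40% cutoff, limit read from the data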;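 note: larger differential means the compound sensitizes cells more to doxorubicin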
GALR2 blocker: blocks the human galanin receptor 2 | AID 828 | GALR2-expressing cells, antagonist mode | actives 0.39% (n = 140,000) | O43603 | inhibition, % at 4 µM;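 note: cells stimulated with galanin 1-16 at roughly its EC80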
GALR2 ag: activates the human galanin receptor 2; activation, % (concentration not given with the values); actives 0.48% (n = 140,000); AID 803; GALR2-expressing cells, agonist activation read-out; O43603; in the data active = activation above about 5%, passing the limit was not always enough
S1P2 blocker: S1P2 (human) receptor antagonism; cell-based S1P2 antagonist assay, inhibition at 5 uM; inhibition, % at 5 µM; actives 0.21% (n = 97,000); in the data active = inhibition above about 45%;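 note: CRE beta-lactamase reporter cells expressing human S1P2 stimulated with S1P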
Target sequence (O95136 whole entry, looked up): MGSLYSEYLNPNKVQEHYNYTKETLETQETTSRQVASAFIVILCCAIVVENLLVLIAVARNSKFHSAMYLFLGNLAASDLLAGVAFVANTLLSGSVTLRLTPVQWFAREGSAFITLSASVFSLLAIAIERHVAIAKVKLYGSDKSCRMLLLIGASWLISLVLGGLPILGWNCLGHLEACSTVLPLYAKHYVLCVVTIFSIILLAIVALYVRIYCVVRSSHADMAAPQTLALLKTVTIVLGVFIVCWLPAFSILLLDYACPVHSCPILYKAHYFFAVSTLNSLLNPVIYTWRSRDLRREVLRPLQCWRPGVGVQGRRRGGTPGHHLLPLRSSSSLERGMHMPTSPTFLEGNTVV
S1P2 agonist: activates the human S1P2 receptor; O95136; actives 0.46% (n = 97,000); S1P2-expressing cell line, agonist reporter read-out; activation, % at 4.5 µM; in the data active = activation above about 16%
GALR2 blk conf: confirmation of human galanin receptor 2 (GALR2) antagonists | shares compounds with GALR2 blocker | GALR2-expressing cells, antagonist mode, inhibition | inhibition, % at 4 µM | actives 60% (n = 480) | AID 866;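 note: cells stimulated with galanin at about its EC80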
BLA inhib ctr: inhibits beta-lactamase reporter in GALR2 antagonist counterscreen; shares compounds with GALR2 blocker; CHO NFAT-BLA reporter, beta-lactamase FRET, thapsigargin-stimulated; inhibition, % at 4.2 µM; actives 36% (n = 480);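 active = inhibition above the mean inhibition across tested compounds plus 3 SD, cut at about 27% in these data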
Large screens that a line does not name were inactive (follow-up assays come after a bar, where shown). The list is not random: actives were taken first. Their share in the collection is about 1.8%. Cut-off read from the data, not from the text of the source, unless noted: active = inhibition above about 27%; inactive = the rest.

COC(=O)C1=C(C)OC(N)=C(C#N)C1c1ccccc1 (stereo not drawn)	none
Cc1cc(C(=O)Cn2ncc(Cl)c(Cl)c2=O)c(C)n1CC(F)(F)F	none (no result: MRP reversal, S1P2 blocker, S1P2 agonist)
CCCOc1ncnc2c1[nH]c1ccccc12	GALR2 blocker 28.7 (no result: MRP reversal) | GALR2 blk conf 27.7 | BLA inhib ctr inactive
Cc1nc([N+](=O)[O-])c(Sc2nc3ccccc3n2C)n1Cc1ccccc1	GALR2 blocker 31.4 (no result: MRP reversal, S1P2 blocker, S1P2 agonist) | GALR2 blk conf inactive | BLA inhib ctr inactive
CCc1nnc(NC(=O)C=C(C)C)s1	GALR2 blocker 27.7 | GALR2 blk conf inactive | BLA inhib ctr inactive
O=C(CCl)N(c1ccccc1)c1c[nH]c2ccccc12	GALR2 blocker 36.9 | GALR2 blk conf 38.2 | BLA inhib ctr inactive
O=C(OCCN1C(=O)c2cccc3c(N4CCOCC4)ccc(c23)C1=O)c1ccccc1Cl	GALR2 blocker 33.2 (no result: MRP reversal, S1P2 blocker, S1P2 agonist) | GALR2 blk conf 33.5 | BLA inhib ctr 45.7
COc1ccc(Nc2nc(N3CCCC3)c3ccccc3n2)cc1	GALR2 blocker 29.7 (no result: S1P2 blocker, S1P2 agonist) | GALR2 blk conf 35.6 | BLA inhib ctr inactive
O=C(OCn1ncc(Cl)c(Cl)c1=O)c1ccc(C(F)(F)F)cc1	GALR2 blocker 34.3 (no result: MRP reversal) | GALR2 blk conf 43.5 | BLA inhib ctr inactive
COc1ccc(C2CC(c3ccccc3)=NN2C(=O)COC(=O)c2cccnc2)cc1 (stereo not drawn)	none (no result: MRP reversal, S1P2 blocker, S1P2 agonist)
O=C(NC(Nc1nc2ccc([N+](=O)[O-])cc2s1)(C(F)(F)F)C(F)(F)F)c1ccccc1Cl	GALR2 blocker 96.5 (no result: MRP reversal, S1P2 blocker, S1P2 agonist) | GALR2 blk conf 94.2 | BLA inhib ctr 91.0
Nc1nnc(SCc2ccccc2Cl)s1	none
COc1ccc(OC)c(C2=Nn3c(nnc3C3CCCCC3)SC2)c1	none
CCc1ccccc1NC(=O)CN(C)C(=O)Cn1ncc(Cl)c(Cl)c1=O	GALR2 blocker 77.7 (no result: MRP reversal, S1P2 blocker, S1P2 agonist) | GALR2 blk conf 75.0 | BLA inhib ctr inactive
COc1cccc(NC(=O)N2CCCC2C(=O)NCC(C)C)c1 (stereo not drawn)	none
O=C(CSc1n[nH]c(-c2ccccc2Br)n1)NC(=O)NCc1ccco1	none (no result: S1P2 blocker, S1P2 agonist)
c1ccc(Oc2cc(-n3cncn3)ncn2)cc1	none (no result: MRP reversal, S1P2 blocker, S1P2 agonist)
Cc1ccc2ncccc2c1NS(=O)(=O)c1ccccc1	none
CCOc1ccc(C(=O)c2cc([N+](=O)[O-])ccc2N2CCOCC2)cc1	GALR2 blocker 50.6 (no result: MRP reversal, S1P2 blocker, S1P2 agonist) | GALR2 blk conf 30.0 | BLA inhib ctr 67.6
CS(=O)(=O)N1N=C(c2ccco2)CC1c1ccc(Br)cc1 (stereo not drawn)	none (no result: MRP reversal, S1P2 blocker, S1P2 agonist)
COc1ccc(C(=O)c2cc([N+](=O)[O-])ccc2N2CCOCC2)cc1	GALR2 blocker 33.9 (no result: MRP reversal, S1P2 blocker, S1P2 agonist) | GALR2 blk conf 27.9 | BLA inhib ctr 49.5
CCOC(=O)c1cc2c(=O)n3ccccc3nc2n(Cc2ccccc2Cl)c1=N	none (no result: MRP1 act, GALR2 blocker, GALR2 ag, S1P2 blocker, S1P2 agonist)
Cc1ccc(C(=O)OCn2ncc(Cl)c(Cl)c2=O)cc1	GALR2 blocker 85.4, S1P2 blocker 80.0 (no result: MRP reversal) | GALR2 blk conf 93.6 | BLA inhib ctr 71.2
Cc1cc(-c2ccccc2)nc(Oc2cccc(C(F)(F)F)c2)c1S(C)(=O)=O	none
COc1cc(C(=O)NCc2ccccc2)cc(Br)c1OC	none (no result: MRP reversal, S1P2 blocker, S1P2 agonist)
CC(NC(=O)Nc1nnc(C(F)(F)F)s1)(C(F)(F)F)C(F)(F)F	GALR2 blocker 38.1 | GALR2 blk conf inactive | BLA inhib ctr inactive
CCOC(=O)c1ccc(NC(=O)Cn2ncc(Cl)c(Cl)c2=O)cc1	GALR2 blocker 82.4 (no result: MRP reversal, S1P2 blocker, S1P2 agonist) | GALR2 blk conf 67.0 | BLA inhib ctr 48.1
O=C1C=C(NC2=CC3OC(c4ccccc4)OCC3OC2=O)CCC1 (stereo not drawn)	GALR2 blocker 69.6 (no result: MRP reversal, S1P2 blocker, S1P2 agonist) | GALR2 blk conf 84.1 | BLA inhib ctr 73.8
Cn1cnc([N+](=O)[O-])c1S(=O)(=O)c1cccc(Cl)c1	GALR2 blocker 47.4 (no result: MRP reversal, S1P2 blocker, S1P2 agonist) | GALR2 blk conf 43.0 | BLA inhib ctr inactive
Nc1ccc2c(C(F)(F)F)cc(=O)oc2c1	GALR2 blocker 39.1 | GALR2 blk conf inactive | BLA inhib ctr 45.6
CCCOC(=O)c1ccc(-c2ccc(C=O)o2)cc1	none (no result: MRP reversal, S1P2 blocker, S1P2 agonist)
Cc1ccc(NC(=O)CC(O)(C(F)(F)F)C(F)(F)F)c(Br)c1	GALR2 blocker 27.7 | GALR2 blk conf inactive | BLA inhib ctr inactive
COc1ccccc1-n1c(SCC(=O)Nc2ccc(F)cc2)nc2c(c1=O)SCC2	none (no result: S1P2 blocker, S1P2 agonist)
Cc1nnc(SCCN2CCOCC2)n1-c1cccc(Cl)c1	none (no result: S1P2 blocker, S1P2 agonist)
